A selection: hits, their analogues and other compounds. The true share with any hit is near 3.3%.
BRCT inh red = inhibitors of human BRCA1 BRCT-phosphoprotein interaction (red fluorophore); hit rate 0.03% among 75,000; P38398; AID 892; BRCT-phosphopeptide binding, red fluorescence polarization; Potency, µM (titrated, usually from 76.9 µM), usual class: inhibitors
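Rhodamine-labelled pBACH1 10-mer (100 nM) bound to BRCT domain (100 nM) at pH 7.3; compounds incubated 12 min room temperature, polarization read. Free peptide defines full inhibition; unlabelled decapeptide titrated as control.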
Hsp90 Hop PPI = changes Hsp90-Hop TPR2A binding signal, up or down; AlphaScreen TPR2A-His6 binding biotin-Hsp90 C-terminal peptide; Potency, µM (doses to about 57 µM); hit rate 0.44% among 71,000; AID 595; active means well fitted curve in either direction with a large enough effect; inconclusive means small, poorly fitted or top-dose-only effect, or another doubt
TsaE inh = displaces an ADP probe from E. coli YjeE (TsaE) | P0AF67 | purified YjeE enzyme, qHTS inhibition assay | Potency, µM | hit rate 0.05% among 71,000
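Purified YjeE (10 uM) with BODIPY Texas Red-labeled ADP probe (2 uM); compounds pin-transferred, 15 min at room temperature. Binding inhibition read as decreased fluorescence polarization; ADP titration as control.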
TSHR agonist = TSH receptor (human) agonism; P16473; HEK293-CNG-TSHR cells (CNG channel as cAMP sensor), membrane potential dye, cAMP; Potency, µM (titrated, usually from 57.1 µM), most hits filed as activators; hit rate 0.48% among 73,000; AID 926; active means well fitted activation curve with a large enough effect in the main read-out, with a control signal flat, not every such curve was filed as active; inconclusive means small, poorly fitted or top-dose-only effect, or a change in a side signal; inactive means no such curve, though single readings can be large or run the other way; reference of the percent scale not stated here;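 further: the control signal comes from parental cells without the receptor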
Target sequence (P16473 whole entry, looked up): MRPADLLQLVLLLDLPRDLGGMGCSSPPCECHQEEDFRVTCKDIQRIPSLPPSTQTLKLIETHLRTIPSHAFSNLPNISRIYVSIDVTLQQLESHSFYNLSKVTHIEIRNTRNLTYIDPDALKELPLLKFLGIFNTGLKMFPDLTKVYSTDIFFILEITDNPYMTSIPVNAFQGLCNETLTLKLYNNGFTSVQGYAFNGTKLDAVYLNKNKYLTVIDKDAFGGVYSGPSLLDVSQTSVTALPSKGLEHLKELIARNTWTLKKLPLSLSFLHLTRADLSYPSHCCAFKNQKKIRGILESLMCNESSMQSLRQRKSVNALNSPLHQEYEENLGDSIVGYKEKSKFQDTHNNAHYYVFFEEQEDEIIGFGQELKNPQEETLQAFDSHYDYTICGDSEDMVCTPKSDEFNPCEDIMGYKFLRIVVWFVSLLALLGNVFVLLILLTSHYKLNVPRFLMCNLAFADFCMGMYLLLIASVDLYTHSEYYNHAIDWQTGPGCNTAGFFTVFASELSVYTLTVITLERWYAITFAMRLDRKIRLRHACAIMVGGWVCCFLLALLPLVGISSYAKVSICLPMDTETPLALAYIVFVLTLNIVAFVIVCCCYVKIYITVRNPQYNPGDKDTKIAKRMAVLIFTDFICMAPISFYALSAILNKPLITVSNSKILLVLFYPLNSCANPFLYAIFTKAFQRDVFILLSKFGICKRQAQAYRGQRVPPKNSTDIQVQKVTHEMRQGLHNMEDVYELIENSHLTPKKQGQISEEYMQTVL
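HEK 293 cells stably expressing TSHR and a modified CNG channel, with CNG-only parental cells as counterscreen, were preloaded 60 min at room temperature with membrane potential dye containing 100 uM RO 20-1724. Compound exposure was 30 min, and depolarization was read as fluorescence at 590 nm.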
BRCT inh green = blocks human BRCA1 BRCT binding to phosphopeptide, green readout; P38398; BRCA1 BRCT-phosphopeptide binding, green fluorescence polarization; Potency, µM (titrated, usually from 76.9 µM), most hits filed as inhibitors; hit rate 0.05% among 75,000; AID 875
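Fluorescence polarization: His-tagged BRCT (~35 kDa BRCA1 C-terminus, 250 nM) bound to 100 nM fluorescein-labeled phosphorylated 10-aa BACH1 peptide, pH 7.3 phosphate buffer with DTT and Tween 20. Compounds incubated 12 min at room temperature; inhibition read as lowered polarization.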
HEK293 cAMP ctrl = raises cAMP in parental HEK293 cells, TSHR agonist counter-screen | parental HEK293 CNG cAMP sensor, membrane potential fluorescence | Potency, µM (doses to about 57.1 µM), usual class: activators | hit rate 2.5% among 73,000 | AID 938; further: nearly all actives have a fitted effect of over 55% in size
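Counterscreen for endogenous-receptor signalling: CNG-channel HEK 293 cells report cAMP rise by membrane depolarization. After 60 min dye equilibration with 100 uM RO 20-1724, compounds incubated 30 min before bottom-read fluorescence at 590 nm.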
Hits are given with their value; i = inactive; ? = inconclusive; nt = no result shown; [ ] = dose if it differs, or a comment. Unless noted, the call rests on the fitted dose curve; in most records, active means well fitted curve in the direction sought with a large enough effect; inconclusive means small, poorly fitted or top-dose-only effect, or another doubt; inactive means no such curve, though single readings can be large; an effect the other way counts as inactive or inconclusive.

SMILES	BRCT inh red	Hsp90 Hop PPI	TsaE inh	TSHR agonist	BRCT inh green	HEK293 cAMP ctrl
CC1=C(CC[C@H](C)CO)O[C@@H]2C[C@@H]3[C@H]4CC[C@H]5C[C@@H](O)CC[C@]5(C)[C@@H]4CC(=O)[C@@]3(C)[C@@H]12	i[15.4 µM]	i[11 µM]	i	i[11.4 µM]	i[15.4 µM]	i[11.4 µM]
Cc1cccc(OCCCC(=O)Nc2ccc(N3CCOCC3)cc2)c1	i	i[11 µM]	i	3.2µM	i	i[11.4 µM]
COC(=O)[C@](C)(N)Cc1ccc(O)cc1	i	i	i	?	i	?
Cc1cc(C)n2nc(SCC(=O)c3cc(C)n(-c4cc(C)on4)c3C)nc2n1	i	i	i	?	i	?
COc1ccccc1C(=O)N1CCN(C(=O)c2ccncc2)CC1	i	i	i	?	i	25µM
N#Cc1cccc(-c2cncnc2NCc2cccs2)c1	i	i	i	?	i	?
Cc1cccc2cc(C#N)c(SCC(=O)N3CCC(C)CC3)nc12	i	i	i	?	i	25.1µM
CCCCC[C@H](O)/C=C\[C@@H]1[C@H](O)CC(=O)[C@@H]1CCCCCCC(=O)O	i	i	i	?	i	0.0025µM
COc1ccccc1N(C(=O)CNS(=O)(=O)c1ccccc1)C(C(=O)NCc1ccco1)C(C)C (configuration not stated)	i	i	i	?	i	?
CSCCC(NC(=O)c1ccccc1)c1nc(-c2ccccc2)no1 (configuration not stated)	i	i	i	?	i	15.8µM
CCN(CC)S(=O)(=O)c1cccc(-c2nnc(SCCOc3ccccc3C)o2)c1	i	?	i	?	i	15.8µM
CCCCC[C@H](O)/C=C/[C@H]1[C@H](O)CC(=O)[C@@H]1C/C=C\CCCC(=O)O	i	nt	nt	?	i	0.01µM
CCOC(=O)c1[nH]cnc1C(=O)O	i	25µM	i	i	i	i
Nc1ncnc2oc(-c3ccco3)c(-c3ccco3)c12	?	i	100µM	i	i	i
COc1ccc(OC)c(NC(=O)CCN2CCN(c3ccccc3F)CC2)c1	i	i[11 µM]	i	i[11.4 µM]	i	i[11.4 µM]
Cc1cc(C)nc(-n2nc(C)cc2NC(=O)CN2CCCC(C)C2)n1 (configuration not stated)	i	i	i	?	i	?
Cc1ccccc1OCc1nnc(SCC(=O)NCc2ccccc2)n1C	i	i	i	i	i	i
FC(F)(F)c1ccccc1-c1nccc(-n2ccnc2)n1	i	i	i	i	i	i
C=CCN=C1SC(C)C(=O)N1S(=O)(=O)c1ccccc1 (configuration not stated)	i	i	i	3.2µM	i	i
Cc1ccc(SCCNS(=O)(=O)c2ccc(F)cc2)cc1	i	i[11 µM]	i	1µM	i	i[11.4 µM]
CCOC(=O)c1[nH]cnc1C(=O)Nc1ccccn1	i	i	i	i	i	i
Cc1cnc(CNc2nc(-c3ccc(C(=O)N(C)C)cc3)nc3ccccc23)cn1	i	i	i	i	i	i
c1ccc2c[n+](CCCC[n+]3ccc4ccccc4c3)ccc2c1	i[15.4 µM]	i[11 µM]	i	i[11.4 µM]	i[15.4 µM]	i[11.4 µM]
CCNC(=O)C1CC(=O)N(Cc2ccc3c(c2)OCO3)C(=Nc2ccc(OCC)cc2)S1 (configuration not stated)	i	i	i	31.6µM	i	i
CCOC(=O)c1ccccc1NC(=O)CSc1ncc(C(=O)OCC)c(N)n1	i	i	i	?	i	20µM
SMILES	BRCT inh red	Hsp90 Hop PPI	TsaE inh	TSHR agonist	BRCT inh green	HEK293 cAMP ctrl
CNC(=O)[C@@H]1O[C@@H](n2cnc3c(NCc4cccc(I)c4)ncnc32)[C@H](O)[C@@H]1O	i	i	i	nt	i	i
c1ccc(CSc2nnc(-c3ccncc3)o2)cc1	i	i	i	i	i	i
Cn1c(=O)c(-c2cccc(F)c2)nc2cncnc21	i	i	i	?	i	?
CNc1ncnc2c1ncn2[C@H]1C[C@@H](OP(=O)(O)O)[C@H](COP(=O)(O)O)O1	i	i	i	nt	i	i
CCC(Sc1nc2ccccc2s1)C(=O)Nc1nnc(C)s1 (configuration not stated)	i	i	i	?	i	20µM
c1ccc2c(N3CCNCC3)nc(-c3ccoc3)nc2c1	i	i	i	i	i	i
COc1ccccc1C1C=C(c2ccc(C)cc2)Nc2nnnn21 (configuration not stated)	i	i	i	?	i	25.1µM
O=C(Oc1ccc(N(Cc2cccs2)C2=NS(=O)(=O)c3ccccc32)cc1)c1ccco1	i	i	i	i	i	i
CCc1c(O)nc(SCc2ccccc2)n(C(C)CC)c1=O (configuration not stated)	i	i	i	?	i	25.1µM
Fc1ccccc1COc1cccc(/C=N/n2cnnc2)c1	i	i	i	?	i	32µM
CC1CCCC(C)N1C(=O)Cn1c(SCC(=O)NCc2ccc3c(c2)OCO3)nc2ccccc21 (configuration not stated)	i	i	i	?	i	16µM
CCOc1ccc(Br)cc1/C=N/O	i	i[11 µM]	i	?	i	4µM
CC1=C2C(=COC(C)C2C)C(=O)C(C(=O)O)=C1O (configuration not stated)	i	nt	nt	nt	i[3.08 µM]	nt
Cc1ccccc1Cn1c(-c2cncs2)nc2ccccc21	i	i	i	?	i	31.6µM
COc1ccccc1N(CC(=O)Nc1ccc2c(c1)OCO2)S(=O)(=O)c1ccccc1	i	i	i	?	i	?
Cc1ccc(CCNC(=O)C2CCN(S(=O)(=O)c3ccc4c(c3)CCC(=O)N4)CC2)cc1	i	i	i	i	i	i
c1csc(CNc2nc(-c3ccc4c(c3)OCO4)nc3ccccc23)c1	i	i	i	i	i	i
Cc1ccc(NC(=O)CN(c2cc(C)cc(C)c2)S(=O)(=O)c2c(C)noc2C)nc1	i	i	i	?	i	20µM
C[C@@H]1C=C[C@](Cc2ccccc2)(C(=O)NCCN2CCOCC2)N1C(=O)c1ccccc1	i	i	i	?	i	16µM
C=C(C)COc1ccc2c3c(c(=O)oc2c1OCC(=C)C)CCC3	i	i	i	?	i	25µM
O=C(O)CN(CCN(CC(=O)O)CC(=O)O)CC(=O)O.[Cu]	i[15.4 µM]	i[11 µM]	i	i[11.4 µM]	i[15.4 µM]	i[11.4 µM]
Nc1nc(Cl)nc2c1ncn2[C@@H]1O[C@@H](CO)[C@@H](O)[C@H]1O	i	i	i	?	i	7.9µM
CN(CCO)Cc1ncccc1O	i[15.4 µM]	i[11 µM]	i	i[11.4 µM]	i[15.4 µM]	i[11.4 µM]
COc1ccc(-n2nnc3c(=O)n(Cc4ccccc4C)cnc32)cc1	i	i	i	nt	i	i

Screening results from PubChem.
